Measured values reported in article PMC10163288.
Not all results are given here. The true hit rate is not given.

B1: il10ra_site1_normal_mot_HHH_b2_00033_000000036_0001_41_54_H_._HHH_b1_00990_0001_0000100001_0000001_0 (protein)
chain: SSSDETEEASELAAEAIRLAIRLGDEEIFQELWELFKLVIREGDPEVTERLEELLEELRERSSSS
B2: il10ra_site1_sap_20_mot_HHH_b1_02766_af2_000000078_0001_42_56_H_._HHH_b2_04892_0001_0001000047_0000001_0_0001 (protein)
chain: SSSSDELSEEAMKLIERASELDQNGNPEEAKEVLERAEELAEEAGNRVLAWNIRFLLRRLSSSSS
B3: il10ra_site1_sap_22_mot_HHH_b2_03328_af2_000000127_0001_1_19_H_._HHH_b1_06177_0001_0000200023_0000001_0_0001 (protein)
chain: SSSSTQELYELLRRIVELDHKGNLEEAERLLEELEELARERNDPNIRMQVEFLEEIIRRNLSSSS
B4: il10ra_site1_normal_mot_HHH_b1_04514_000000156_0001_1_18_H_._HHH_b1_03241_0001_0000100007_0000001_0 (protein)
chain: SSSSYEEVKELIEEIIELAREGNPEEAEKVLRELERLAEELNNPAIRFVVRLLEEVIERQSSSSS
B5: il10ra_site1_sap_15_mot_HHH_b2_02354_af2_000000157_0001_40_56_H_._HHH_b1_07270_0001_0000500051_0000001_1_0001 (protein)
chain: SSSSSEQERAALRFAKWLIEIIEETGNPSARRSLEVMLWLLERINSEEAEELLKEAEELLSSSSS
B6: il10ra_site1_normal_mot_39ab2cb694c8b9c1dc7e65c0d672c93e_0001_000000036_0001_53_65_H_._HHH_b1_05574_0001_0000300023_0000001_0 (protein)
chain: SSSSSEEERIEELIEEAKELLERGNPEEALELVLEALRLAYQNRNAELLQELWRLAKEIASSSSS
B7: il10ra_site1_normal_mot_HHH_b2_05548_000000224_0001_41_54_H_._HHH_b1_07835_0001_0000100002_0000002_0_af2pred_0001 (protein)
chain: SSSSSDEEVEQLLEEAERLLKEGNPEEAAKVVAKAAELALELGNVELIKLVVELLRLIANSSSSS
B8: il10ra_site1_normal_mot_HHH_b1_00999_000000080_0001_41_55_H_._HHH_b1_01870_0001_0000600018_0000001_0 (protein)
chain: SSSSSSSEEEVEELLEEAKEIDDPREAARVLQEATHIALRNQNPELLRLVWEVVKRLGSSSSSSS
B9: il10ra_site1_normal_mot_HHH_b2_04945_000000076_0001_1_19_H_._HHH_b2_05056_0001_0000400022_0000001_0 (protein)
chain: SSSSTDELFEEVRRIIEEAVRLYREGNPEEARRLVEEALELAEENNNFALVFALEHLLRDLSSSS
B10: il10ra_site1_normal_mot_HHH_b2_07144_000000289_0001_1_18_H_._HHH_b2_04284_0001_0000200013_0000001_1 (protein)
chain: SSSSSENHRAYELSREAAELLRQGNEEEAREVLEEVKEIAEEANNPILEFAARAIEKAVNSSSSS
B11: il10ra_site1_normal_mot_HHH_b2_01032_000000296_0001_1_18_H_._HHH_b1_04384_af2_0001_0000600026_0000001_1 (protein)
chain: SSSSSDEEEELLELSRQAFELALRGNPEEAREVLEEAERLARELGDERLLRLVEELLQALSSSSS
B12: il10ra_site1_sap_16_mot_HHH_b2_00093_af2_000000025_0001_40_54_H_._HHH_b1_03751_0001_0001000047_0000001_0_0001_af2pred_0001 (protein)
chain: SSSSSEEERFYQLLLEALRLARRLNDEEVEEELRELLEEYKQKGDPRVEERIEELLKELRSSSSS
B13: il10ra_site1_sap_29_mot_HHH_b2_02354_af2_000000157_0001_40_56_H_._ems_3hM_2942_af2_0001_0000100002_0000002_1_0001_af2pred_0001 (protein)
chain: SSSSTAEEDVRLAIAAAELALKAGDPEKARRALEIAKLIARQGNNPELEEELEELEEEINSSSSS
B14: il10ra_site1_normal_mot_HHH_b2_00479_000000091_0001_1_12_H_._HHH_b2_03388_af2_0001_0000400024_0000002_0 (protein)
chain: SSSSTEENDEVYKLIREALELMARGNPEEARKVLEEAEEILEELNNRVLLFNVRFLLRELGSSSS
B15: il10ra_site1_normal_mot_HHH_b1_05056_000000217_0001_1_20_H_._HHH_b2_04661_af2_0001_0000500034_0000002_0 (protein)
chain: SSSSDEEELEELLEKLEELAEKGDRERFLELVLRLSELIFRLGDKEALQRLWELVREFLRRSSSS
B16: il10ra_site1_normal_mot_HHH_b2_02337_000000026_0001_38_52_H_._HHH_b2_04776_0001_0000200023_0000003_0 (protein)
chain: SSSSSSEEEEEIEELLEQLERAKSDEEISEVALRLVRLIWELNNQELLQRLWEIVKRLASSSSSS
B17: il10ra_site1_normal_mot_HHH_b2_04274_000000146_0001_1_19_H_._5a9ba470ffdefe7bbe7d066b6a6aec3b_0001_af2_0001_0000200013_0000001_1_af2pred_0001 (protein)
chain: NELVKAIRLLLQRFADDPEVLRVLRRILKLSLEDPEEAVELLLELAEKLGDPEVEELAREVERRR
B18: il10ra_site1_sap_16_mot_HHH_b2_08144_af2_000000046_0001_38_52_H_._HHH_b2_08331_0001_0000200020_0000002_0_0001 (protein)
chain: SSSSNAAEYLVRQALRAARLAKENNDPELVKRALEIAERIAENANDPELKELVEEVEEELESSSS
B19: il10ra_site1_normal_mot_HHH_b1_05326_000000242_0001_1_20_H_._HHH_b2_08124_0001_0000100011_0000002_0 (protein)
chain: SSSSSSDEFLRLLRRIFRLLLRGNPEEAQELLEELEELAEELNDPAARRAVEILKEAASSSSSSS
B20: il10ra_site1_normal_mot_HHH_b1_02809_af2_000000277_0001_40_57_H_._HHH_b2_07682_0001_0000300022_0000001_0_af2pred_0001 (protein)
chain: SSSSSRDEEAVRRALRLAKWLREAGDEEAVRKYLKAAKILAKRIGDPELEELVERVEEHLSSSSS
B21: il10ra_site1_normal_mot_HHH_b2_00273_000000062_0001_23_39_H_._HHH_b2_06821_0001_0000300032_0000001_0 (protein)
chain: SSSSEIEEFIEEVEERVRELVERGDTEEALQLLWEAAKLVAENNDEEALRILMELLRLVFRSSSS
B22: il10ra_site1_normal_mot_HHH_b2_01235_000000294_0001_1_18_H_._HHH_b1_05611_0001_0000600040_0000001_0_af2pred_0001 (protein)
chain: SSSSDVTERVLELLREALKLLKDGNPEEAREVLEEAEELAEEGNDELLRHLIEFAQEEIDSSSSS
B23: il10ra_site1_sap_16_mot_HHH_b2_03220_af2_000000223_0001_23_40_H_._HHH_b1_06161_af2_0001_0000300008_0000002_0_0001 (protein)
chain: SSSSSSDEEAAELIREISKVLAEGDRERVEELLEELEKLAEELGDPAARIYVEFVKQLLSSSSSS
B24: il10ra_site1_sap_21_mot_HHH_b1_05357_000000034_0001_23_39_H_._HHH_b2_05349_0001_0000600054_0000001_0_0001_af2pred_0001 (protein)
chain: SSSSNREQRVAELLARALRAAAEGNPEEAERLLEEARELAEELNDEELERAIEILKRYVERSSSS

These binders were tested against il10ra, Q13651 (assay: yeast display titration).
Sequence of il10ra, Q13651 (Q13651 whole entry): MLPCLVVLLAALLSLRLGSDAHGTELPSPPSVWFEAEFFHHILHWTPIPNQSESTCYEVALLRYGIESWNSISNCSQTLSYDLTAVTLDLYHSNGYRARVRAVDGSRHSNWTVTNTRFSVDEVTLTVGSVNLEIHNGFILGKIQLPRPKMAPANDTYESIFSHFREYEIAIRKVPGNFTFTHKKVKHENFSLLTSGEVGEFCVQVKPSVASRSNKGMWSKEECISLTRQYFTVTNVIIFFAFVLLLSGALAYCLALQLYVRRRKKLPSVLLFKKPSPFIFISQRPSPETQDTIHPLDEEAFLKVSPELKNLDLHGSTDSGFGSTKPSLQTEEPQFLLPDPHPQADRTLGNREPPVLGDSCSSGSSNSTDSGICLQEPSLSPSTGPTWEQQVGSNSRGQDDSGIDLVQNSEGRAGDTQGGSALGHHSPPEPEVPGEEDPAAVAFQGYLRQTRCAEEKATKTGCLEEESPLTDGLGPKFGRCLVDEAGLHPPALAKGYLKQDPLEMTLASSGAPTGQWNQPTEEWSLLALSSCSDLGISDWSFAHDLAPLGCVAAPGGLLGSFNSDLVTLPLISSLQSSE

Apparent Kd, inactive:
B1 no binding seen, B2 no binding seen, B3 > 1760 nM, B4 > 786 nM, B5 no binding seen, B6 no binding seen, B7 no binding seen, B8 no binding seen, B9 no binding seen, B10 no binding seen, B11 no binding seen, B12 no binding seen, B13 > 1500 nM, B14 no binding seen, B15 no binding seen, B16 no binding seen, B17 no binding seen, B18 no binding seen, B19 no binding seen, B20 no binding seen, B21 no binding seen, B22 no binding seen, B23 no binding seen, B24 no binding seen
